# Screens from PubChem.
# The entries come from a sample that favours hits as a whole.
# Tgondii IFNg = inhibitors of Toxoplasma gondii growth with IFN-gamma | Toxoplasma gondii growth in IFN-gamma-treated host cells; stronger effect = lower value | 69,000 tested, 3.8% active | activity change, negative = inhibition, % (concentration not given with the values); in the data active = activity change below about -70%, passing the limit was not always enough;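 also: host cells are HeLa cells infected with Toxoplasma gondii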
# Starred values were filed as active, the others as inactive; i = inactive; ! = a repeat was not active.
SMILES,Tgondii IFNg
CS(=O)(=O)N1CCC2(CCCN2c2nncs2)CC1,30
CCN1c2cc(C)ccc2-n2cccc2C12CCN(C(=O)Nc1cc(Cl)c(OC)cc1OC)CC2,-47
C=CC(=O)N1CCC2(CCC(=O)N2CCN2CCCC2)CC1,-6
CCCN(CC1CCCO1)C(=O)c1ccc(-n2cccc2)cc1 (centres undefined),0
Cc1nc(-c2ccc(F)cc2)sc1CCNC(=O)c1ccc(C(C)(C)C)cc1,-26
O=C1C[C@H]2CC[C@@H](CN1)N2C(=O)CCn1nnc(-c2ccccc2)n1,-39
CCOc1ccc(S(=O)(=O)NCc2nc(-c3ccccc3)oc2C)cc1,-3
COc1cc(CNC(=O)C2(C)CCN(C(=O)c3cccs3)CC2)cc(OC)c1,14
COc1ccc(-c2cc(=O)c3ccc(O)cc3o2)cc1,-8
C/C=C/c1ccc(C2[C@@H]3CN(C(=O)Nc4ccccc4F)C[C@H]2N3)cc1 (some centres undefined),-33
Cc1ccc(Cc2cnc(NC(=O)C3COc4ccccc4O3)s2)cc1 (centres undefined),-50
Cc1cccc(-c2nn3c(c2-c2ccnc4ccc(C(N)=O)cc24)CCC3)n1,-78*
CCOC(=O)c1cc(C(N)=S)c(C)nc1C(F)(F)F,-79*
Cc1nc2ccc(NC(=O)CCn3ncc4c3CCCC4)cc2s1,-3
Cc1nc(CN2CCCn3nnc(COCCO)c3C2)cs1,-5
COc1ccc(SCC(O)CNCc2ccc(Cl)cc2)cc1 (centres undefined),-80*
COc1cc(OC)c(CN(C)C(C)c2nc(C)sc2C)c(OC)c1 (centres undefined),0
CCOc1ccc(-c2nc3c(s2)CN(S(=O)(=O)c2cc(C)cc(C)c2)CC3)cc1,-95*
CCCNC(=O)c1nc(Nc2ccc(F)cc2)c2ccccc2n1,-33
CCCNC(=O)c1cc(-c2cnc(-c3cccnc3)nc2)cn1C,-91*
COc1ccc2nc(C)cc(SCC(=O)c3ccc(Cl)cc3)c2c1,124
Cc1nc(CCNc2nc(-c3cccnc3)nc3c2CCNC3)sc1C,136
OCCN1CCC2(CC1)CC(NC1CCOCC1)c1ccccc12 (centres undefined),3
C#Cc1cccc(Nc2ncnc3cc(OC)c(OCCCCCCC(=O)NO)cc23)c1,-80*
CCN(CC)c1ncnc2c1cnn2CC(=O)NCc1ccc(F)c(Cl)c1,-28
SMILES,Tgondii IFNg
C(=C\c1ccccc1)/CN1CCN(CCn2cncn2)CC1,-3
O=C(O)c1nccnc1C(=O)NCc1csc2ccc(Cl)cc12,13
O=C(NCCc1csc(-c2ccc(F)cc2)n1)C(=O)Nc1ccc(F)cc1F,14
CC(COc1ccccc1)NCc1n[nH]c2c1CCCCC2 (centres undefined),-21
CCc1ccccc1NS(=O)(=O)c1cc2c3c(c1)CCN3C(=O)CC2,-52
Cc1cc(-c2cnc(N3CCCC3)nc2C2CCN(C(=O)c3n[nH]c4c3CCC4)CC2)on1,-82*
CC[C@H](CO)Nc1nc(Nc2cccc(-c3ccccn3)c2)c2ncn(C(C)C)c2n1,-79*
O=C(O)CCSc1nc2ccccc2s1,-27
Cc1ccc(CNc2nc(-c3nnc(-c4cccc(C)c4)o3)nc3ccccc23)cc1,-68
O=C(CSc1nnc(-c2ccco2)o1)N1c2ccccc2Sc2ccc(Cl)cc21,15
O=C(NCc1ccco1)c1cc(N2CCNC(c3ccccc3)C2)ccn1 (centres undefined),-7
CCCCN(C)C(=O)c1cnc(-c2noc3cc(NCC4CC4)ccc23)s1,-82*
CSc1scc(NS(=O)(=O)c2ccc(Cl)cc2)c1S(=O)(=O)C(C)C,-47
COc1ccc([C@@H]2CC(=O)c3c(O)cc(O)cc3O2)cc1O,-77*!
COc1ccc(NC(=S)NCCSc2ccc(Cl)cc2)cc1,-42
Cc1ccc(N(Cc2nc(-c3cccc(C)c3)oc2C)S(=O)(=O)c2cccs2)cc1,-58
CCc1ccc(CN2CCN(c3nc(N(C)C)nc(C)c3C)CC2)nc1,6
O=C(Cn1cnc2ccccc21)N1CC[C@@H](c2ccc3c(c2)OCO3)[C@H](O)C1,16
S=C(Nc1ccccc1)Nc1nc2ccccc2s1,-41
COc1ccc(-c2cc(N)nc3[nH]ccc23)cc1C,-78*
COc1cc(-c2nnc(C3CCCCC3)o2)ccc1OCc1ccccc1,-81*
CNc1nc(-c2ccnc3c2ccn3C)nc2c1CCC2,-27
O=S(=O)(c1ccc(F)cc1)N1CCCc2ccccc21,-12
O=C(O)c1cc(-c2ccsc2)cc(S(=O)(=O)N2CCOCC2)c1,-11
COc1ccc(CC(=O)N2C[C@H]3C[C@@H](Cc4nc(C)no4)O[C@@H]3C2)cc1,0
SMILES,Tgondii IFNg
COc1ccc(-c2nc(Cn3c(C)cc(C)c(-c4nc(-c5ccccc5)no4)c3=O)c(C)o2)cc1,-86*
O=C(C1CCCCC1)N1CCC2(CC1)Nc1ccccc1-n1cccc12,21
CCN(CC)C(=O)Sc1nc2cc(Cl)ccc2s1,-51
COc1ccc2c(c1)CCC1C2CC[C@@]2(C)C1CC[C@@H]2O (some centres undefined),-46
CCC(=O)N1CCC2C(C[C@@H](CN3CCCC3)N2c2nccs2)C1 (some centres undefined),2
Cc1ccc(CCNC(=O)c2cc3cc(S(=O)(=O)N(C)C)ccc3n2Cc2ccncc2)cc1,38
CCN1CCN(C)C2(CCN(C(=O)C3CCCO3)CC2)C1=O (centres undefined),-54
CCOCC(=O)N1Cc2ncn(C)c2C(COCc2cccc(C)n2)C1 (centres undefined),-6
Cc1cc(C(F)F)n2ncc(C(=O)N3CCC(O)(Cn4ccc5ccncc54)CC3)c2n1,-31
COc1ccccc1C(C)N(C)C(=O)c1cccc(F)c1OC (centres undefined),-54
COc1ccccc1Nc1nnns1,12
C[C@@H]1CN([C@H](C)CO)S(=O)(=O)c2ccc(C#CC(C)(C)O)cc2O[C@@H]1CN(C)Cc1ccc(F)cc1,150
CCOc1ccc(-c2cnc[nH]2)cc1OCC,-47
CCOc1ccccc1NC(=O)c1c(O)c2cccnc2n(-c2cccc(F)c2)c1=O,100
Cc1ccc(CNC(=O)c2nc(Nc3ccccc3)c3ccccc3n2)cc1,57
Cc1nc(C(C)N(C)Cc2ccc(Sc3nncn3C)o2)c(C)s1 (centres undefined),10
C=CCN1CCC2(CC1)CC(NC(=O)c1csnn1)c1ccccc1O2 (centres undefined),-31
Nc1ccnc(-c2ccc(CO)cc2)c1,-2
